Assay results from PubChem BioAssay (NCATS).
Inconclusive results are not listed. Activity calls are given as the source filed them. The call rests on the fitted dose curve; in most records, active means well fitted curve in the direction sought with a large enough effect; inconclusive means small, poorly fitted or top-dose-only effect, or another doubt; inactive means no such curve, though single readings can be large; an effect the other way counts as inactive or inconclusive.

Tests used:
[1] = target: Cellular tumor antigen p53 (Homo sapiens) (UniProt P04637); experiment: Primary qHTS for small molecule compounds that upregulate eGFP-tagged delta133p53alpha (in N-terminal) cells. (AID 2060322); conditions: NCI-H358 eGFP-delta133p53alpha fluorescence, 24 h; activation: stronger effect = higher value;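 further: cells pre-induced with doxycycline then dosed without doxycycline; series mostly up to about 56 µM; 0% = DMSO vehicle and 100% = reference activator; nearly all actives have a fitted effect of over 75% in size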
Summary of the method: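 NCI-H358 cells pre-induced 24 h with 10 ng/ml doxycycline for eGFP-delta133p53alpha, plated dox-free and exposed 24 h at 37C to titrated compounds. Fixed, Hoechst-stained; gated GFP peak intensity by laser scanning cytometry, normalized to DMSO (0%) and 57.5 uM 5-azacytidine (100%).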

[2] = target: Aldehyde dehydrogenase, mitochondrial (Homo sapiens) (UniProt P05091); experiment: qHTS for Inhibitors of the Aldehyde Dehydrogenase Family (ALDH2) Primary screen (AID 2061308);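 further: plate controls were vehicle for no effect and reference inhibitor for full effect; nearly all actives have a fitted effect of over 55% in size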
[3] = target: Retinaldehyde dehydrogenase 3 (Homo sapiens) (UniProt P47895); experiment: qHTS for Inhibitors of the Aldehyde Dehydrogenase Family (ALDH1A3) Primary screen (AID 2061315);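 further: plate controls were DMSO vehicle for no effect and reference inhibitor for full effect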

Sequence of Cellular tumor antigen p53 (Homo sapiens) (P04637 whole entry, looked up): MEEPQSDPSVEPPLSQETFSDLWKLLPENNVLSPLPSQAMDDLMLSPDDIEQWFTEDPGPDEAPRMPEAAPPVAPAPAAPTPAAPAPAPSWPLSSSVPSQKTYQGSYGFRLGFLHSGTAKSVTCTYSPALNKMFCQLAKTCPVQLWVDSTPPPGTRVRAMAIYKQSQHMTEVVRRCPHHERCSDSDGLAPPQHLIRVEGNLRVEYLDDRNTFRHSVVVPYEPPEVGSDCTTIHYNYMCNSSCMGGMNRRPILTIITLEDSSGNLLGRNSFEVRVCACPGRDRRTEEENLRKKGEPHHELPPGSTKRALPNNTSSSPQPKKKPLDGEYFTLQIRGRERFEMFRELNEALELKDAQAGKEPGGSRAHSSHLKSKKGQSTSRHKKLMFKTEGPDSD

C/C(=C/CO)CC[C@@H]1[C@@]2(C)CCC[C@](C)(C(=O)O)C2CC[C@@]1(C)O (some centres undefined)
inactive: activation [1] 27.7% | Potency [2] | Potency [3]

C/C=C/C=C/C(=O)O[C@@H]1C=C2COC(=O)[C@]2(O)[C@@]2(C)CCCC(C)(C)[C@H]12
inactive: activation [1] -3.82% | Potency [2] | Potency [3]

CS(=O)(=O)c1ccc([C@H](CC2CCCC2)C(=O)Nc2nccs2)cc1
inactive: activation [1] -11.6% | Potency [2] | Potency [3]

CC1C(OC(=O)c2ccccc2)C(O)C2C(C(=O)O)=COC(OC3OC(CO)C(O)C(O)C3O)C12 (centres undefined)
inactive: activation [1] -16% | Potency [2] | Potency [3]

C[C@@H]1C[C@H]2[C@@H]3CCC4=CC(=O)C=C[C@]4(C)[C@@]3(F)[C@@H](O)C[C@]2(C)[C@@]1(O)C(=O)COP(=O)(O)O
inactive: activation [1] -5.67% | Potency [2] | Potency [3]

COc1ccc(Sc2ccc(NC(=O)c3ccccc3Cl)cc2C#N)cc1
inactive: activation [1] 20.3% | Potency [2] | Potency [3]

CC1(C)CC[C@]2(C(=O)O)[C@H](O)C[C@]3(C)C(=CCC4[C@@]5(C)CC[C@H](O[C@@H]6O[C@H](CO[C@@H]7OC[C@H](O)[C@H](O)[C@H]7O[C@@H]7OC[C@@H](O)[C@H](O)[C@H]7O)[C@@H](O)[C@H](O)[C@H]6O[C@@H]6O[C@H](CO)[C@@H](O)[C@H](O)[C@H]6O)C(C)(C)C5CC[C@]43C)[C@@H]2C1 (some centres undefined)
inactive: activation [1] -17.6% | Potency [2] | Potency [3]

C/C=C(\C)C(=O)OCC1OC(OC2OC(CO)C(O)C(O)C2O)C(O)C(O)C1O (centres undefined)
inactive: activation [1] -16.8% | Potency [2] | Potency [3]
